Data from the supplement of paper PMC12669032.

test system: Collinsella aerofaciens; assay: growth AUC relative to DMSO control (median of replicates) (fraction); higher = more growth (less inhibition), active = hit call of the paper; conditions: 20 µM; 24 h;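 active = AUC reduced over 20% with Padj below 0.05 in at least 2 of 3 replicates; inactive = otherwise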
How it was run: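 Gut bacterial monocultures were grown anaerobically at 37 °C in mGAM, starting at OD600 0.05, with 20 µM compound (1% DMSO) in round-bottom 96-well plates under pierced gas-permeable seals. OD600 was read hourly for 24 h. Area under the growth curve (minimum OD set to 0) was normalised to the plate median of DMSO controls, or to row and column medians on the industrial chemical plate. The value is the median of three biological replicates grown on separate days.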

Growth AUC, inactive:
CC(C)c1cccc2c(=O)c3ccccc3sc12 0.95, CP(=O)(O)CCC(=O)O 1, ClC(COCC(Cl)C(Cl)(Cl)Cl)C(Cl)(Cl)Cl (centres undefined) 1.05, CCc1cccc(C)c1N(C(=O)CS(=O)(=O)[O-])C(C)COC.[Na+] (centres undefined) 0.923, COCC(=O)N(c1c(C)cccc1C(=O)O)C(C)C(=O)O (centres undefined) 1, COC(=O)C(C)Oc1ccc(Oc2ccc(C(F)(F)F)cn2)cc1 (centres undefined) 0.979, O=S(Cc1ccc(Cl)cc1)c1ccc(Cl)cc1 (centres undefined) 0.972, O=C(O)c1ccc(Cl)cc1Cl 1.02, Nc1ccc(S(=O)(=O)Nc2cnc3ccccc3n2)cc1 0.982, COC(=O)c1ccc(CNS(C)(=O)=O)cc1S(=O)(=O)NC(=O)Nc1nc(OC)cc(OC)n1 1.01, CC(C)(NC(=O)NCc1ccccc1Cl)c1ccccc1 0.96, CCC(C)Nc1nc(N)nc(Cl)n1 (centres undefined) 1.01, Cc1cccc(C)c1N(C(=O)CCl)C1CCOC1=O (centres undefined) 0.959, CC(C)(NC(=O)C(Br)C(C)(C)C)c1ccccc1 (centres undefined) 1.01, O=C(O)Cc1cccc2ccccc12 0.968, NC(Cn1cncn1)C(=O)O (centres undefined) 1.01, CCc1nc2ncnn2c(N)c1CCCCCC(=O)O.Cl 0.996, Cn1cc(C(=O)Nc2ccccc2-c2cc(F)c(F)c(F)c2)c(C(F)F)n1 0.987, NC(=O)Cc1cccc2ccccc12 0.981, CC(C)c1ccccc1 1.02, CCCCCCCCSCCO 0.949, CN(C)C(=O)Nc1ccc(Cl)c(Cl)c1 0.992, c1ccc(Nc2ccccc2)cc1 1.01, CC1=C(C(=O)Nc2ccccc2)CCCO1 1.01, CCOC(=O)C(C)Oc1ccc(Oc2nc3ccc(Cl)cc3o2)cc1 (racemic) 0.947, O.O=C(Nc1ccc([N+](=O)[O-])cc1Cl)c1cc(Cl)ccc1O 0.865, CN(C)C(N)=O 0.977, COC(=O)c1c(Cl)nn(C)c1S(=O)(=O)NC(=O)Nc1nc(OC)cc(OC)n1 1.02, N#Cc1ccccc1NC(=O)c1snc(Cl)c1Cl 1.05, COCC(=O)N(c1c(C)cccc1C)C(C)C(=O)O (centres undefined) 1.08, COCCN(C(=O)CO)c1c(C)cccc1C(=O)O 0.936, CNC(=O)Nc1nc2ccccc2s1 0.942, O=C(O)COc1ccc(Cl)c2cccnc12 1.02, CC(C)([CH2][Sn]([CH2]C(C)(C)c1ccccc1)([CH2]C(C)(C)c1ccccc1)[O][Sn]([CH2]C(C)(C)c1ccccc1)([CH2]C(C)(C)c1ccccc1)[CH2]C(C)(C)c1ccccc1)c1ccccc1 1.01, CN(C)C(=O)Nc1ccc(Oc2ccc(Cl)cc2)cc1 0.924, CCc1ccc(O)cc1 0.919, Cc1nn(C)c(F)c1C(=O)Nc1ccccc1C(C)CC(C)C (centres undefined) 1.02, CCc1cccc(C)c1NC(=O)C(=O)O 0.983, CCCCC(CC)COC(=O)COc1ccc(Cl)cc1C (centres undefined) 0.907
